In the library only some 1.6% were active in any assay of this set; here they are far more common.
KCNQ2 enhance: enhances the rat KCNQ2 potassium channel; O88943; CHO-K1 KCNQ2, FluxOR thallium flux fluorescence; active compounds read high; B-score at 10 µM; 0.54% of 310,000 active; AID 2239;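 active = fluorescence ratio B-score at least 3 SD of library B-scores, with initial fluorescence B-score within 3 of them, cut at about 5.3 in these data; same plate scores as AID 2156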;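 note: B-score of peak minus minimum over baseline fluorescence ratio after K+ and Tl+ stimulus; positive B-score means potentiation of KCNQ2 with more thallium influx and brighter signal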
Target sequence (O88943 whole entry, looked up): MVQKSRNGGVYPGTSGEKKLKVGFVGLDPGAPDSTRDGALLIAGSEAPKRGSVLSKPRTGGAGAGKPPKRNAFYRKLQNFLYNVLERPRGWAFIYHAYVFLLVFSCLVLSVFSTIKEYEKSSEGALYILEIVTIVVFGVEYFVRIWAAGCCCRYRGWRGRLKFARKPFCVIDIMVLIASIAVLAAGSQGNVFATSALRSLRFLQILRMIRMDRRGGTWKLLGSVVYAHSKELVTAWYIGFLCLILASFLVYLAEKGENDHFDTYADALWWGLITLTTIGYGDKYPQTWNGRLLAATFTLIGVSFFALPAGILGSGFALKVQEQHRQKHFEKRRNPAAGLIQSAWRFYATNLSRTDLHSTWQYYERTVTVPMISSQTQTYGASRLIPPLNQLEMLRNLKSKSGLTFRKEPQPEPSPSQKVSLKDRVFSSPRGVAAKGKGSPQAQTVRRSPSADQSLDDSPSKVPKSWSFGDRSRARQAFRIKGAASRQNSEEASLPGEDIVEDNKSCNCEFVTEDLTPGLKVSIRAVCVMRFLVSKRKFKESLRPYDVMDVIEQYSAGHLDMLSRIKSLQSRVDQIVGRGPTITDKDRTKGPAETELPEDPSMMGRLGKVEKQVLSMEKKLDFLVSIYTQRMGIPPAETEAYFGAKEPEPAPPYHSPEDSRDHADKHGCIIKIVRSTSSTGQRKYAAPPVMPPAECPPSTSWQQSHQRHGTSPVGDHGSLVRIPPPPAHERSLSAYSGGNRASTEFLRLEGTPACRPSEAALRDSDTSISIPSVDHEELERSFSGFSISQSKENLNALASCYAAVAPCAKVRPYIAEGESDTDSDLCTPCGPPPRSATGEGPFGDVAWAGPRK
KCNQ2 block: inhibitors of rat KCNQ2 potassium channel. 1.1% of 310,000 active. B-score at 10 µM. CHO-K1 KCNQ2, FluxOR thallium flux, 20 min; active compounds read low. O88943;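 active = fluorescence ratio B-score at most minus 3 library SDs, with starting brightness B-score within 2 library SDs, cut at about -5.5 in these data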
Each line names hits and unclear results; the compound was inactive in the other large screens.

COc1cc(CNCCc2c[nH]c3ccccc23)ccc1OCc1ccc(F)cc1	KCNQ2 block -7.2
CC(=O)c1ccc(OC(=O)CCc2nc3ccccc3s2)cc1	none (no result: KCNQ2 enhance)
CCN(CC(=O)Nc1ccccc1C(F)(F)F)C(=O)c1oc2c(Cl)cccc2c1C	KCNQ2 block -6.81
CCC1=NN(C(=O)c2ccccc2Br)C(O)(c2ccc(Br)cc2)C1 (stereo not drawn)	KCNQ2 enhance 14
Cc1cccnc1NC(=O)CSc1ncnc2sc(C)c(C)c12	none (no result: KCNQ2 enhance)
CCc1ccc2[nH]c(=O)c(C(c3nnnn3CC3CCCO3)N3CCCc4ccccc43)cc2c1 (stereo not drawn)	KCNQ2 enhance 7.2
CCOc1ccc(OCc2ccc(C(=O)N3CCCCC3)o2)cc1	none
CC(C)Nc1ccc(Nc2ccnc3cc4ccccc4cc23)cc1	none (no result: KCNQ2 enhance)
CCCCOc1ccc(/C=C/C(=O)NC2=Nc3ccccc3NC(C)=C2C(=O)OCC)cc1OC	none (no result: KCNQ2 enhance)
CN(c1ccccc1)S(=O)(=O)c1cccc(NC(=O)CSc2ncc(C(F)(F)F)cc2Cl)c1	KCNQ2 enhance 9.7
COc1ccc(-c2[nH]ncc2CNC(C)CCn2cccn2)cc1F (stereo not drawn)	none
COc1ccccc1CNCC(O)(c1ccc(Cl)cc1)c1ccc(Cl)cc1	none (no result: KCNQ2 enhance)
O=C(/C=C/c1ccc([N+](=O)[O-])cc1)NCc1ccco1	none
CN1C(C(=O)c2ccccc2)=C(N)c2ccccc2S1(=O)=O	none (no result: KCNQ2 enhance)
C[C@H](NC(=O)c1nc[nH]c1C(=O)NCCCCCN)C(=O)OCc1ccccc1	none
CC1(C)C2CCC1(C)C(OC(=O)CNc1ccccc1)C2 (stereo not drawn)	none (no result: KCNQ2 enhance)
COc1cc2c(cc1OC)C(c1ccc(-c3ccc(Cl)c(Cl)c3)o1)=NCC2	KCNQ2 block -8.8
O=C(NNC(=O)C1CC=CCC1)c1ccccc1Cl (stereo not drawn)	none
Cc1ccc(-c2nc3cccnc3s2)cc1NS(=O)(=O)c1ccc2c(c1)CCCC2	KCNQ2 block -6
Cc1ccc(S(=O)(=O)N2CCN(CC(=O)NC3CCCc4ccccc43)CC2)cc1C (stereo not drawn)	KCNQ2 block -7
O=c1[nH]c2ccsc2c(=O)n1-c1ccc(F)c(Cl)c1	none (no result: KCNQ2 enhance)
Nc1nc(-c2ccc3ccccc3c2)c(C2(O)C(=O)Nc3c(Br)cc(F)cc32)s1 (stereo not drawn)	none (no result: KCNQ2 enhance)
Cc1cc(C)n(-c2nc3ccccc3c(=O)n2OCC(=O)Nc2c(C)cccc2C)n1	KCNQ2 block -6
CN(C(=O)COC(=O)C1COc2ccccc2O1)c1c(N)n(Cc2ccccc2)c(=O)[nH]c1=O (stereo not drawn)	none (no result: KCNQ2 enhance)
COc1ccc(OCC(=O)Nc2ccc(N3CCN(C(=O)c4ccccc4)CC3)c(Cl)c2)cc1	none
COc1cc(S(=O)(=O)n2cnc(C)c2)ccc1Br	none
COc1ccc(N(CC(=O)N2CCN(c3cccc(C)c3C)CC2)S(=O)(=O)c2c(C)noc2C)cc1	none
Cc1ccc(S(=O)(=O)O/N=C2\CCCc3ccccc32)cc1	none
Cc1nc(C)n(CC(=O)N2CCCC(C(=O)c3cccc4ccccc34)C2)n1 (stereo not drawn)	none (no result: KCNQ2 enhance)
Cn1cc(C(=O)N2CCN(C(=O)c3ccco3)CC2)c2c3ccccc3n(C)c2c1=O	none
O=C(CN(Cc1ccco1)C(=O)c1cccc(Cl)c1)Nc1c(Cl)cc(Cl)cc1Cl	KCNQ2 block -5.7
COc1ccc(C(=O)O/N=C2\C(=O)N(C)c3ccccc32)cc1	none (no result: KCNQ2 enhance)
CCOc1cc(S(=O)(=O)NCc2ccccn2)c(C)cc1C	none
Cc1nnc(SCCOc2ccccc2)s1	none
Cc1ccc(C)c(S(=O)(=O)N2CCN(C(C)C(=O)Nc3ccccc3-c3ccccc3)CC2)c1 (stereo not drawn)	KCNQ2 block -5.8
CCCCC(=O)OCC(=O)N1N=C(c2c[nH]c3ccccc23)C(O)C1c1ccc(OC)cc1 (stereo not drawn)	none (no result: KCNQ2 enhance)
Cc1cc(C)n(-c2nc3ccccc3c(=O)n2OCC(=O)N(C)C)n1	none
COCCn1c(SCC#N)nnc1-c1ccc([N+](=O)[O-])cc1	none
CCOC(=O)/C(=C\Nc1ccccc1C(F)(F)F)Sc1ncc(C(F)(F)F)cc1Cl	none (no result: KCNQ2 enhance)
O=C(NC(=S)Nc1nc(-c2ccccc2)cs1)c1cccs1	KCNQ2 enhance 7.9
O=C(NCc1ccc2c(c1)OCO2)c1ccc2c(c1)N(Cc1c(F)cccc1Cl)C(=O)CS2	KCNQ2 enhance 8.7
COc1ccc(CNC(=O)C2CCN(c3nc(-c4ccccc4)nc4c3CCC4)CC2)cc1	none (no result: KCNQ2 enhance)
O=C(NCCOc1ccc(Cl)cc1)c1ccc2ccccc2n1	KCNQ2 block -6.3
CC(C)CN(Cc1cc(=O)oc2cc(-c3ccccc3)c(O)cc12)CC(C)C	KCNQ2 block -7.5
CSc1ccc(S(=O)(=O)NCc2ccccc2C)cc1	KCNQ2 block -6.09
C/C(=N\OCC(=O)Nc1c(C)cc(C)cc1C)c1ccc2c(c1)OCCO2	KCNQ2 enhance 8.08
O=C(NC1CCCC1)C(c1ccccc1)N(Cc1ccc2c(c1)OCO2)C(=O)Cc1cccs1 (stereo not drawn)	none
CCOC(=O)Cn1nc(C)c(NC(=O)c2ccc([N+](=O)[O-])c(C)c2)c1C	none
CN(C(=O)COC(=O)c1cc(S(=O)(=O)N2CCOCC2)ccc1F)C1CCS(=O)(=O)C1 (stereo not drawn)	none
Nc1c(-c2ccccc2)c(CSc2nc3ccccc3[nH]2)nn1-c1ccc(Cl)cc1	none (no result: KCNQ2 enhance)
Cc1cccc(C(=O)NNC(=O)CSc2nnc(C3CC3)n2C)c1	none
Cc1cccc(Nc2nc(N)nc(CCl)n2)c1C	none
O=C(CC(=O)c1c(F)cccc1Cl)c1ccccc1O	none
Cc1cc2cc(C(c3nnnn3CC3CCCO3)N3CCCc4ccccc43)c(=O)[nH]c2cc1C (stereo not drawn)	none
COc1ccc(S(=O)(=O)N2CCSCC2)cc1C(N)=O	none (no result: KCNQ2 enhance)
CCCCn1c(-c2csc3ccccc23)n[nH]c1=S	none
CCN(CC(=O)NC(=O)NC1CCCCC1)Cc1ccccc1	none (no result: KCNQ2 enhance)
COc1ccc(CC(=O)Nn2c(-c3ccccc3)nc3ccccc3c2=O)cc1	KCNQ2 enhance 9.92
COc1ccc(C[C@H]2CN3C(=NC[C@@H]3Cc3ccc(O)cc3)N2CCNC(=O)c2ccc(C)c(Br)c2)cc1	none (no result: KCNQ2 enhance)
COc1nnc(-c2ccc(N3CCCCC3)c(NC(=O)C3CCCCC3)c2)c2ccccc12	KCNQ2 block -6.2
CCOC(=O)C(C)Sc1ncc(OC)c(Sc2ccc(Cl)cc2)n1 (stereo not drawn)	KCNQ2 block -8
C=C(C)Cn1cnc2cc(C)c(C)cc21	none (no result: KCNQ2 enhance)
O=C1CSC(c2cccs2)N1c1ccccc1 (stereo not drawn)	none
CCCCSc1nc(O)cc(=O)n1CC	none
CCC(C(=O)NCc1cccnc1)n1nc(C)n2c(cc3occc32)c1=O (stereo not drawn)	none (no result: KCNQ2 enhance)
Cc1cc(C)nc(/N=C(\N)N(Cc2ccccc2)Cc2ccccc2)n1	none
COC(=O)c1c(-c2ccc(C)cc2)csc1NC(=O)Cc1ccc(OC)c(OC)c1	KCNQ2 block -6.77
O=C(COc1ccc(Br)cc1Cl)NC1CCCCC1	none
Oc1ccc(O)c(Cc2nc3ccccc3s2)c1	KCNQ2 block -5.6
CC(OC(=O)CN1C(=O)c2ccccc2C1=O)C(=O)N(C)c1ccccc1 (stereo not drawn)	none (no result: KCNQ2 enhance)
Cc1noc(C)c1S(=O)(=O)N(CC(=O)NCCc1ccccc1)c1ccc(C(C)C)cc1	none (no result: KCNQ2 enhance)
COc1ccc(C(CNC(=O)COc2cc(C)c(Cl)c(C)c2)N2CCCCC2)cc1 (stereo not drawn)	KCNQ2 block -6
